93 compounds from PubChem BioAssay AID449762 (Southern Research Specialized Biocontainment Screening …, 2010) can be followed below.

The structures appear in SMILES notation. The campaign covered roughly 330,000 compounds. About 1,900 (0.58%) were called active. Not shown: some 4% with an inconclusive outcome. No stated cut-off is given here; in the data, inconclusive means inhibition above about 70% without an active follow-up result; inactive means below that. A selection follows. Potency and affinity values are given separately.

This assay is described as follows: M. tuberculosis growth inhibition, HTS (AID 449762).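 Further: bacterial growth assessed after seven days of incubation.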 The following applies: M. tuberculosis H37Rv growth inhibition, 7H9 media; at 25 µM; active compounds read high.
`O=C(N/N=C(/CC(=O)c1cccs1)C(F)(F)F)c1ccc(O)cc1`: the inhibition – broadly, the relative decrease from the control value, in per cent – is 33.1% (inactive).

Regarding `O=C(N/N=C(\CC(=O)c1cccs1)C(F)(F)F)c1cccnc1`, the inhibition was -1.08% (inactive).

In the case of `CC(C)Nc1nc(NC(C)C)nc(OCCOC(=O)c2ccccc2)n1`, the inhibition is 2.84% (inactive).

As for `CCOC(=O)[C@@H]1[C@H]2COc3cc(OC)ccc3[C@H]2N2C(=O)N(c3ccc(C(F)(F)F)cc3)C(=O)[C@@]12C`, the inhibition was 6.64% (inactive).

`CCOC(=O)[C@@H]1[C@H]2COc3cc(OC)ccc3[C@@H]2N2C(=O)N(c3ccc(C(F)(F)F)cc3)C(=O)[C@]12C`: the inhibition was 1.49% (inactive).

As to `O=C(CC1SC(=O)N(c2ccccc2)C1=O)Nc1ccc(Cl)cc1` (stereo not drawn), the inhibition is -2.72% (inactive).

For `O=C(N/N=C1\CCCc2ccccc21)c1cccc(Br)c1`, the inhibition was 17.8% (inactive).

With `O=C(NN=C1CCCC1)c1cccc(Br)c1`, the inhibition is 8.38% (inactive).

For `O=C(Nc1ccc(Nc2ccccc2)cc1)C1CC1`, the inhibition is 0.68% (inactive).

On to `O=C(Nc1ccc(N2CCOCC2)cc1)C1CC1`, for which the inhibition is -20.2% (inactive).

Turning to `CC(C)(C)c1ccc(OCCC(=O)NNC(=O)c2ccccc2)cc1`, the inhibition is -10.6% (inactive).

As to `O=C(COc1ccc([N+](=O)[O-])cc1)N(Cc1cccs1)C1CCS(=O)(=O)C1` (stereo not drawn), the inhibition is -4.33% (inactive).

`COc1ccccc1N1CCN(S(=O)(=O)CCNC(=O)CC2CCCCC2)CC1`: the inhibition was -4.01% (inactive).

As to `COCCNC(=O)C(c1ccc(C)cc1)N(C(=O)C(=O)NC1CCCC1)c1ccc2c(c1)OCCO2` (stereo not drawn), the inhibition is 0.7% (inactive).

With `COCCNC(=S)N/N=C(\C)c1ccc(O)cc1`, the inhibition is -0.19% (inactive).

Consider `COCCNC(=S)N/N=C(\C)c1ccc(OC(F)F)cc1`, for which the inhibition was 2.04% (inactive).

As to `O=C(Nc1ccccc1-c1nc2ccccc2[nH]1)c1sc2ccccc2c1Cl`, the inhibition was 8.98% (inactive).

On to `CCN1CCN(Cc2ccc(NC(=O)c3ccc(C)c(NC(=O)c4ccnnc4)c3)cc2C(F)(F)F)CC1`, for which the inhibition was -1.41% (inactive).

Take `CCN1CCN(Cc2ccc(NC(=O)c3ccc(C)c(NC(=O)c4ccc5n[nH]nc5c4)c3)cc2C(F)(F)F)CC1`: the inhibition was 4.3% (inactive).

As for `COC(=O)c1cc(NC(=O)Cc2ccc(OC)cc2)cc(C(=O)OC)c1`, the inhibition was -3.89% (inactive).

`CC1CCC(NC(=O)COC(=O)C2=NN(c3ccccc3)C(=O)CC2)CC1` (stereo not drawn): the inhibition was 1.24% (inactive).

On to `COc1cccc2cc(C(=O)Nc3ccc(S(=O)(=O)NCC4CCCO4)cc3)c(=O)oc12` (stereo not drawn), for which the inhibition was 1.32% (inactive).

As to `Cc1ccccc1C(=O)/C(C#N)=N/Nc1c(C)n(C)n(-c2ccccc2)c1=O`, the inhibition was -1.13% (inactive).

For the compound `O=C(/C=C/c1c(F)cccc1Cl)Nc1ccncc1`, the inhibition is 9.18% (inactive).

For the compound `O=C(Nc1ccc(OC(F)(F)F)cc1)c1ccc2nccnc2c1`, the inhibition was 66.2% (inactive).

Consider `O=C(Nc1ccc(OC(F)(F)F)cc1)c1ccc2nc[nH]c2c1`, for which the inhibition was 41.2% (inactive).

With `S=C(NCCC(c1ccccc1)c1ccccc1)Nc1ccc(Cl)cc1`, the inhibition was 1.85% (inactive).

Consider `O=c1cc(N2CCOCC2)cnn1-c1ccccc1`, for which the inhibition is 14.3% (inactive).

In the case of `O=S(=O)(Nc1ccccc1)c1ccc(S(=O)(=O)N2CCCC2)cc1`, the inhibition was -1.05% (inactive).

In the case of `O=[N+]([O-])c1cc(-c2ncccn2)cs1`, the inhibition is 0.84% (inactive).

As for `Nc1ncc([N+](=O)[O-])s1`, the inhibition was -0.165% (inactive).

`CCn1nnc(-c2ccccc2NS(=O)(=O)c2ccc(S(=O)(=O)N(C)C3CCCCC3)cc2)n1`: the inhibition was 2.36% (inactive).

`N#Cc1ccccc1COC(=O)CCC(=O)c1cccs1`: the inhibition was 5.44% (inactive).

Turning to `c1ccc2c(CNc3ccc(CNc4ncn[nH]4)cc3)cccc2c1`, the inhibition is 1.09% (inactive).

`C/C(=N\NC(=O)c1c[nH]c2ccccc12)c1ccco1`: the inhibition was 19.6% (inactive).

As for `C/C(=N/NC(=O)c1ccccn1)c1ccncc1`, the inhibition is 39.2% (inactive).

In the case of `COc1ccc(CN2CCC(Oc3ccc(C(=O)NCc4ccccn4)cc3)CC2)c(F)c1`, the inhibition is -12.3% (inactive).

Consider `CCOc1ccc(NC(=O)NC2CCCc3ccccc32)cc1` (stereo not drawn), for which the inhibition was -11.3% (inactive).

Consider `Cc1cnnc2ccc3c(no[n+]3[O-])c12`, for which the inhibition was 0.29% (inactive).

Regarding `Cc1cc2c(N)cccc2nn1`, the inhibition was -2.97% (inactive).

As for `Cc1ccc(-n2c(CSc3nc(C)cc(C)n3)n[nH]c2=S)cc1`, the inhibition is -6.43% (inactive).

`N#Cc1c(N)nc2c(c1-c1ccc(Br)s1)CCCC2`: the inhibition is 0.77% (inactive).

As to `Cc1ccc(C)c(NC(=O)CN(C)C(=O)[C@@H](NC(N)=O)C(C)C)c1`, the inhibition was 1.17% (inactive).

For `OCC1OC(n2cnc3c(NC4CCCC4)ncnc32)C(O)C1O` (stereo not drawn), the inhibition is -0.62% (inactive).

Regarding `OC[C@H]1O[C@@H](n2cnc3c(NC4CCCC4)ncnc32)[C@H](O)[C@@H]1O`, the inhibition is -4.16% (inactive).

In the case of `COc1cc(/C=C\C(=O)NCc2ccc3[nH]c(C)cc3c2)cc(OC)c1OC`, the inhibition was -3.67% (inactive).

Regarding `O=C(Cn1cnc2c(nnn2-c2ccccc2)c1=O)N1CCC(Cc2ccccc2)CC1`, the inhibition is -6.42% (inactive).

As for `COc1ccc(-n2nnc3c(=O)n(CC(=O)N4CCC(Cc5ccccc5)CC4)cnc32)cc1`, the inhibition is -2.79% (inactive).

For the compound `CCc1ccc(C(=O)COC(=O)C(CCSC)NC(=O)C23CC4CC(CC(C4)C2)C3)cc1` (stereo not drawn), the inhibition is 1.72% (inactive).

With `CCCCNC(=S)N(C)/N=C/c1c(F)cccc1F`, the inhibition was -1.55% (inactive).

With `CCCCNC(=S)N(C)/N=C/c1ccccc1F`, the inhibition is 7.41% (inactive).

`FC(F)(F)c1cc(CCN2C(=S)NC[C@@H]2CC2CCCCC2)cc(C(F)(F)F)c1`: the inhibition was -2.31% (inactive).

Take `CCCC[C@@H]1CN=C(N)N1CCc1cc(C(F)(F)F)cc(C(F)(F)F)c1`: the inhibition was 4.85% (inactive).

Turning to `COc1ccccc1CC(=O)NC1CCCCCC1`, the inhibition is -3.92% (inactive).

Consider `CC1CCCCC1NC(=O)Cn1c(CN2CCCCC2)nc2ccccc2c1=O` (stereo not drawn), for which the inhibition is 5.05% (inactive).

In the case of `COc1ccc(N2C(=O)CC(NNC(=O)c3cc(C)oc3C)C2=O)cc1` (stereo not drawn), the inhibition is -4.63% (inactive).

Turning to `NC1=CC(=O)c2cccc3cccc1c23`, the inhibition was -0.47% (inactive).

`O=C1C(=O)c2cccc3cccc1c23`: the inhibition is 3.34% (inactive).

In the case of `COc1cc2c(cc1NC(=O)COC(=O)CNS(=O)(=O)c1ccc(C)cc1)oc1ccccc12`, the inhibition was 20.6% (inactive).

For `Cc1ccc(C)c(NC(=O)CCNS(=O)(=O)c2ccc3[nH]c(=O)oc3c2)c1`, the inhibition was -1.71% (inactive).

As for `CC1(c2ccc(OC(F)F)cc2)NC(=O)N(CC(=O)Nc2ccc3c(c2)OCO3)C1=O` (stereo not drawn), the inhibition was 1.98% (inactive).

On to `CC1(c2ccc(Cl)cc2)NC(=O)N(CC(=O)c2ccc3c(c2)OCO3)C1=O` (stereo not drawn), for which the inhibition was -11.1% (inactive).

Turning to `CCN(CC(=O)Nc1ccccc1C(=O)OC)S(=O)(=O)c1ccccc1`, the inhibition is -8.58% (inactive).

Regarding `Cc1nc(-c2nnc(SCC(=O)Nc3cc(Cl)cc(Cl)c3)n2C)cs1`, the inhibition is -8.27% (inactive).

Regarding `CC1CCCCN1C(=O)C1CCN(S(=O)(=O)c2ccc(-n3cnnn3)cc2)CC1` (stereo not drawn), the inhibition is -3.02% (inactive).

Turning to `COc1ccc(OC)c2[nH]c(=O)c(CCNC(=O)c3ccc(Br)o3)cc12`, the inhibition is -4.84% (inactive).

As for `Cc1cc(=O)oc2cc(OCC(=O)N3CCN(C(=O)C4COc5ccccc5O4)CC3)ccc12` (stereo not drawn), the inhibition is 5.34% (inactive).

In the case of `Cc1cc(=O)oc2cc(OCC(=O)N3CCN(C(=O)C4COc5ccccc5O4)CC3)c(Cl)cc12` (stereo not drawn), the inhibition was 68.3% (inactive).

Consider `O=C(NCCN1CCOCC1)C1CCCN(S(=O)(=O)c2ccc(F)cc2)C1` (stereo not drawn), for which the inhibition is -1.03% (inactive).

As for `CC(=O)C1=NOC(CNc2ncc(C(F)(F)F)cc2Cl)C1` (stereo not drawn), the inhibition was -4.07% (inactive).

Turning to `NNC(=O)C1=NOC(CNc2ncc(C(F)(F)F)cc2Cl)C1` (stereo not drawn), the inhibition is -0.88% (inactive).

Take `O=c1[nH]c2cc(Cl)ccc2n(CCNc2ncc(C(F)(F)F)cc2Cl)c1=O`: the inhibition is -0.44% (inactive).

For the compound `O=c1c2nncn2c2cc(C(F)(F)F)ccc2n1CCNc1ncc(C(F)(F)F)cc1Cl`, the inhibition is -1.6% (inactive).

With `Cc1nnc(SCc2c(Cl)cccc2Cl)s1`, the inhibition is 7.37% (inactive).

Consider `O=C(C1CCCN(c2ncnc3c2nc2n3CCCCC2)C1)N1CCN(c2ccccc2)CC1` (stereo not drawn), for which the inhibition was 6.98% (inactive).

In the case of `O=C(C1CCCN(c2ncnc3c2nc2n3CCCCC2)C1)N1CCN(c2ccc(F)cc2)CC1` (stereo not drawn), the inhibition was 23.2% (inactive).

`COc1cc2c(cc1NC(=O)Cc1ccc(C)cc1)oc1ccccc12`: the inhibition is -1.99% (inactive).

As to `CCOc1ccccc1/C=C(/NC(=O)c1ccccc1)C(=O)N1CCCCC1`, the inhibition is 4.77% (inactive).

Regarding `CCOP(=O)(OCC)C(NC(=O)c1ccccc1)=C(Cl)Cl`, the inhibition is -0.5% (inactive).

In the case of `COc1ccc(/C(C)=N/N2CCCCC2)c(O)c1`, the inhibition was 0.48% (inactive).

Turning to `Cc1nn(Cc2ccc(Cl)cc2Cl)c(C)c1NC(=O)Cn1nc([N+](=O)[O-])c(Cl)c1C`, the inhibition was 5.47% (inactive).

For `S=C(NCc1ccc2c(c1)OCO2)NCc1ccc2c(c1)OCO2`, the inhibition was 2.49% (inactive).

Take `S=C(NCc1ccccc1)NCc1ccc2c(c1)OCO2`: the inhibition is 13% (inactive).

For the compound `CN1/C(=C\C(=O)COC(=O)c2ccc(O)c(O)c2)C(C)(C)c2ccccc21`, the inhibition is 25% (inactive).

Turning to `Oc1ccc(CCNc2c3ccccc3nc3ccccc23)cc1O`, the inhibition was -2.38% (inactive).

`O=C(Nc1ccc2c(c1)OCO2)c1c(F)c(F)c(F)c(F)c1F`: the inhibition was 2.74% (inactive).

Consider `Cc1ccc(OCC(=O)NNC(=O)C2CCN(c3ncnc4sc(C)c(C)c34)CC2)cc1`, for which the inhibition was 42% (inactive).

`Cc1sc2ncnc(N3CCCCC3)c2c1C`: the inhibition is 5.45% (inactive).

In the case of `CSc1ccccc1NC(=O)CN1c2ccccc2CC1C` (stereo not drawn), the inhibition is 7.66% (inactive).

In the case of `CCOC(=O)Cc1csc(NC(=O)COc2ccccc2OCC)n1`, the inhibition is -11.5% (inactive).

For `CCOC(=O)Cc1csc(NC(=O)CCSc2ccccc2)n1`, the inhibition is 5.94% (inactive).

With `COC(=O)CSc1ncnc2c1sc1nc(N3CCOCC3)c3c(c12)CCCC3`, the inhibition is -2.32% (inactive).

As to `COC(=O)c1ccc(CSc2ncnc3c2sc2nc(N4CCOCC4)c4c(c23)CCCC4)o1`, the inhibition was -0.71% (inactive).
